Reference: ChEMBL document CHEMBL4513216, “Probing the Open Global Health Chemical Diversity Library for Multistage-Active Starting Points for Next-Generation Antimalarials” (ACS Infect Dis, 2020)
The campaign covered roughly 68,000 compounds. About 2,700 (4%) showed an effect of 50% or more. Only a selection was taken, and strong results are over-represented in it overall.

System: Plasmodium berghei
Assay: Screen against P. berghei liver stage (PbLuc), transformed with Luciferase, at 2uM
Format: functional, HepG2
Conditions: tested at 2 uM

Compound	INHIBITION [%]
CC1(C)CN(C(=O)c2ncc(F)cc2F)CCC1(O)CN1CCOCC1 (stereo unspecified)	31.97
CN1C(=O)CCC12CCN(S(=O)(=O)c1ccccc1)CC2	46.32
O=C(NCc1ccc(Br)c(F)c1)Nc1cn[nH]c1	2.31
CN(c1ccc(CNC(=O)c2ccc(O)nc2)cc1)C1CCCCC1	51.76
CCCC1CCCN(C(=O)CCn2cccn2)CC1 (stereo unspecified)	63.68
O=C(NCCNc1ccccn1)Nc1cc(C(F)(F)F)c[nH]c1=O	-20.82
CC(C)(C)C(=O)N1C[C@H](c2ccsc2)[C@H]2CN(C3CCCCC3)CC[C@H]21	25.41
Cc1cnc(C(=O)NCC2CCOc3ccccc3C2)cn1 (stereo unspecified)	10.05
CCNC(=O)NC1CCN(c2ccc(S(=O)(=O)CC)cc2)CC1	-6.38
Cc1cc(NC(=O)CN2CCCC2c2noc(C)n2)n(C(C)(C)C)n1 (stereo unspecified)	7.71
COc1cc(CN2CCCCCC2c2cccs2)cc(OC)c1O (stereo unspecified)	50.46
CCN(CCNC(=O)Nc1nnc(C)s1)C(=O)OC(C)(C)C	57.98
O=C(NC1CCN(c2ccccc2OC(F)F)C1)c1c[nH]nn1 (stereo unspecified)	31.3
CN(C)Cc1cn(-c2ccccc2C(=O)NCC2CCCCN2C)cn1 (stereo unspecified)	87.38
CCOc1ccc(NC(=O)N2CCOC(C(N)=O)C2)cc1C (stereo unspecified)	6.22
Cc1cc(C)n(C2CCCN(C(=O)CCNS(C)(=O)=O)C2)n1 (stereo unspecified)	15.31
Cc1ccc(CN2C[C@@H](N(C)C)[C@H]3OCCC[C@H]32)o1	39.57
CC(C)C(c1cccnc1)N(C)C(=O)Cc1c(F)cccc1F (stereo unspecified)	54.29
O=C(c1c[nH]cn1)N1CCCn2c(CN3CCCCC3)nnc2C1	51.26
O=C(NCc1cccnc1N1CCCC(O)C1)c1ccc2[nH]nnc2c1 (stereo unspecified)	33.13
COCCOc1ccc(NC(=O)C2CC(=O)N(C3CC3)C2)cn1 (stereo unspecified)	-45.07
O=S(=O)(CCc1ccccc1)Nc1cc(Cl)ccn1	0.51

Compound	INHIBITION [%]
CN(Cc1ccc(Cl)s1)C(=O)c1cccc(OCC(N)=O)c1	26.14
O=C(c1cccs1)N1CC[C@H]2C[C@@H](c3nnc(C4CC4)o3)O[C@@H]2C1	31.41
Cc1ccc(C)n1-c1ccc(C(=O)NCCNc2ncccn2)cc1	1.61
Cc1cc(CN2CCc3nn(C)c(=O)cc3C2)on1	-2.31
CCC(C)N(Cc1ccncc1)C(=O)CCSC (stereo unspecified)	-20.95
Cn1c(N)nnc1SCc1c(F)cccc1Br	-3.53
c1cnnc(N2CCCC2CNCc2ccsc2)c1 (stereo unspecified)	54.85
COc1ccc(-c2cnc(CN3CCn4c(C)nnc4C3)o2)cc1	-19.76
CN(C)c1nccc(N2CCO[C@H]3CN(Cc4ccco4)C[C@H]32)n1	28.14
Cc1occc1C(=O)N1CCC2(CC1)C(c1cnn(C)c1)CC(=O)N2C (stereo unspecified)	-41.72
CCN1CC(C(=O)NCCCc2nc(C)c(C)s2)CC1=O (stereo unspecified)	72.05
CC(C)CNC(=O)CCN1C(=O)CCc2cc(F)ccc21	55.39
CS(=O)(=O)N[C@@H]1CCO[C@]2(CCN(C(=O)c3cscn3)C2)C1	23.1
CC(C)n1c(=O)c2sccc2n(CC(=O)Nc2ccccc2)c1=O	10.62
Brc1cnc(NCCCOCC2CCOC2)nc1 (stereo unspecified)	20.3
COc1ncc(-c2ccc(C(N)=O)cc2)c(OC)n1	29.41
Cc1nc(CN2CC[C@@H]3O[C@@H](C(=O)N4CCOCC4)C[C@@H]32)cs1	34.24
Cc1cnc(-c2nc(-c3cccc(CN4CCOCC4)c3)no2)cn1	15.74
Cn1nc(Cn2cccc2)c2c1CN(Cc1ccsc1)C2	-6.88
COCCN1CCC(CNC(=O)C2(c3ccc(Br)cc3)CCCC2)C1 (stereo unspecified)	66.2
N[C@H]1CN(C(=O)c2ccccc2OCc2ccccc2)C[C@@H]1C1CC1	13.86
CN1C(=O)C2(CCN(CC3CC3)CC2)c2ccccc21	1.42

Compound	INHIBITION [%]
Cc1occc1C(=O)N1CCOCC2(CCN(C3CCOCC3)C2)C1 (stereo unspecified)	30.46
CN(C)C(=O)N1Cc2nnn(C)c2C(COCc2cccnc2)C1 (stereo unspecified)	-16.25
CCS(=O)(=O)c1ccc2oc([C@H]3CCN(CC4CCCCC4)C3)nc2c1	44.13
Cc1ncsc1C(=O)N1CCN(Cc2ccccc2)CC1C (stereo unspecified)	-12.06
Cc1ccccc1CN1CCC(CNc2ncnc3c2CCNCC3)C1 (stereo unspecified)	32.26
COC(=O)c1cccc(C(=O)N(C)Cc2ccsc2)c1	-21.49
Cc1noc(CNc2cccc(C(=O)N3CCCC(O)C3)c2)n1 (stereo unspecified)	60.9
O=C(NCc1ccccc1Cn1cncn1)N1CCCC1	-9.49
CCS(=O)(=O)NCc1nc(C)cc(N2CCCCC2)n1	19.12
CCS(=O)(=O)N1CCC(Nc2c(F)cc(C#N)cc2F)CC1	55.17
Cc1noc(C)c1CN1CCc2ncc(CN(C)C)n2CC1	1.48
CCNC(=O)[C@@H]1C[C@@H](NC(=O)CSC)CN1Cc1ccncc1	16.05
Cc1nc(C2(O)CCCNCC2)sc1CCOc1ccccc1Cl (stereo unspecified)	-16.62
CC(Cn1cccn1)n1cnc2cccc(Cl)c2c1=O (stereo unspecified)	33.52
Cc1ccnc(N2Cc3cnn(Cc4ccc(F)cc4)c3C2)n1	-38.09
Cc1cnc(CN2CCN(c3nc(C)cs3)C(C)C2)cn1 (stereo unspecified)	50.3
O=C(NC1CCN(C(=O)C2CCCCC2)C1)c1ccncc1Cl (stereo unspecified)	-56.84
Cc1[nH]c2c(C)ccc(C)c2c1CC(=O)NCC(O)c1cccnc1 (stereo unspecified)	31.65
CCc1cc(CN(C)C(=O)c2cnc3c(c2)nc(N)n3CC)on1	6.85
CC(=O)c1ccc(S(=O)(=O)NCc2cccnc2N(C)C)cc1	4.18
COC(=O)c1cccc(C(=O)NCc2ccco2)n1	-15.05
Cc1occc1C(=O)N1CCC2(CCCN(c3ncc(F)cn3)C2)C1 (stereo unspecified)	-13.37

Compound	INHIBITION [%]
Cc1ccccc1-c1cncc(C2CCN(Cc3cnn(C)c3)CC2)n1	18.22
CCN1C[C@H]2CCN(C(C)=O)CC[C@H]2S1(=O)=O	59.49
Cc1ncccc1NC(=O)C1=NOC2(CCN(Cc3nccs3)C2)C1 (stereo unspecified)	16.87
Cc1cccc(C)c1OC1CN(C(=O)C2CCN(C(=O)N(C)C)CC2)C1	24.23
CNC(=O)COc1cccc(CNC(=O)c2c(C)noc2C(C)C)c1	74.35
Cc1cnc(N2CCc3ncnc(N4CCN(C)CC4)c3CC2)nc1	17.57
Cc1cc(S(=O)(=O)Nc2onc(C)c2C)sc1C	36.28
N#Cc1cccnc1NCCc1cc(F)cc2c1OCOC2	4.68
CN(C)C(=O)NC1COC2(CCN(Cc3ccccc3)CC2)C1 (stereo unspecified)	0.14
CCc1noc(C(C)N(C)CC(=O)Nc2cccc(C)c2C)n1 (stereo unspecified)	1.73
CN(C)C(=O)NC1COC2(CCN(Cc3ccc(Cl)c(F)c3)CC2)C1 (stereo unspecified)	-8.04
COC(=O)c1cccc2nc([C@H]3CCN(Cc4ccccc4F)C3)oc12	52.36
CN(C)C1COC2(CCN(S(=O)(=O)c3ccc(F)cc3)CC2)C1 (stereo unspecified)	42.4
O=C(Cc1ccccc1Cl)Nc1cnn(C2CCOC2)c1 (stereo unspecified)	2.49
O=c1c(Cc2ccccc2)c(O)ccn1CCc1ccccc1	44.59
Cc1cnc(N2C[C@@H]3[C@@H](C2)OCC(=O)N3CCN(C)C)nc1	30.58
Clc1cccc(C(CNCc2ccccn2)N2CCOCC2)c1 (stereo unspecified)	20.8
Cc1ncccc1C(=O)Nc1ccc2ccn(CCN(C)C)c2c1	10.23
Cn1c2c(ccc1=O)CC(NC(=O)c1ccsc1)CC2 (stereo unspecified)	0.57
CNC(=O)COc1cccc(CNCc2c(C)noc2C)c1	-16.18
O=C(NCCCN1CCOCC1)c1ccn(COc2ccc(F)cc2)n1	58.42
CCN(CC)c1ccc(NC(=O)NC(C)Cn2cccn2)cn1 (stereo unspecified)	52.3

Compound	INHIBITION [%]
Cc1noc(C)c1CCC(=O)N1CCn2cccc2C1C (stereo unspecified)	-39.01
CN(C(=O)c1cccn1C)C1CCC(NC(=O)OC(C)(C)C)CC1 (stereo unspecified)	62.51
CCOc1ccccc1OC1CCN(C(=O)c2csnn2)CC1	19.71
Cc1cc(CN(C)C2CCCN(Cc3noc(C)n3)C2)no1 (stereo unspecified)	80.46
Cc1ccoc1C1=NNC(=CN2CCn3c(C)nnc3C2)O1	-9.22
Cc1cnn(CC2CN(Cc3cccnc3)CCO2)c1 (stereo unspecified)	41.76
COCc1cc(NCCc2ccc(S(N)(=O)=O)cc2)n2nccc2n1	32.88
O=C(NCc1cccnc1)c1nc2c(s1)CCCN2C(=O)C1CC1	26.76
O=C(c1ccno1)N1CCOC[C@H](Oc2ccc(C(F)(F)F)cc2)C1	28.05
CCOc1cccc(NC(=O)c2cnc(C)cn2)n1	29.97
Cc1nc(N)sc1C(=O)N1CCCC(c2nccn2CCCN(C)C)C1 (stereo unspecified)	29.02
O=C1NCCCCC1Sc1n[nH]c(=O)n1C1CC1 (stereo unspecified)	-5.76
CC1(C)CN(CCC(=O)NCc2cccc(Cl)c2)CC[C@]1(C)O	-70.63
Cc1ncsc1C(=O)NC1CCN(Cc2cccc3c2OCCO3)CC1	21.83
CCOC(=O)c1cnn(C2CCN(C(=O)CC(C)(C)C)CC2)c1N	-40.25
CCOCCCNC(=O)c1nc2c(s1)CCCN2c1ccc(C)nn1	-14.63
Cc1nc(CN2CCCN(C(=O)c3c(C)oc(C)c3C)CC2)cs1	59.54
Cn1c(N)nnc1SCc1ccc(Cl)cc1Br	45.82
